Measurements published in PubChem BioAssay.
For part of these data: Measured potencies and affinities stand elsewhere. Active and inactive are the calls of the source.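 Rule for the calls, unless noted: active = earlier screen potentiator hit that boosts the TRPC4 ion channel at some dose, with a dose response; inactive = no potentiation, no dose response, or not a prior hit.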

Columns and labels:
[1] = tested on: TRPC4 beta (transient receptor potential cation channel C4), mouse; assay: activators of mouse TRPC4 channel, confirmation, cell-based, Fluo4 calcium, HEK293 TRPC4beta/mu-opioid, duplicates, 10 µM (AID 2426;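 active = fluorescence ratio normalized to control raised more than 50% in primary screen plus both repeat runs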); settings: Fluo4 calcium fluorescence, at 10 µM; stronger effect = higher value
[2] = tested on: transient receptor potential cation channel C4 beta (TRPC4), mouse; assay: activators of mouse TRPC4 channel, confirmation, cell-based, second round, Fluo4, HEK293 TRPC4beta/mu-opioid, 1 µM (AID 2461;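 active = primary screen active and over 50% activation in each of two duplicate runs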); settings: Fluo4 calcium fluorescence, at 1 µM; stronger effect = higher value
[3] = tested on: TRPC4 (transient receptor potential cation channel C4 beta), mouse; assay: positive allosteric modulators of mouse TRPC4, confirmation, cell-based, second round, Fluo-4, HEK293 TRPC4beta/mu-opioid, 1 µM (AID 2554;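 active = primary screen hit whose fluorescence ratio, in both repeats, exceeds the weak agonist control mean by 3 SD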); settings: DAMGO EC20, Fluo-4 calcium flux, at 1 µM; stronger effect = higher value
[4] = tested on: TRPC4 beta (transient receptor potential cation channel C4), mouse; assay: positive allosteric modulators of mouse TRPC4, confirmation, cell-based, Fluo-4, HEK293 TRPC4beta/mu-opioid (AID 2555;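 active = primary screen hit whose calcium fluorescence ratio, in both repeats, exceeds the weak agonist control mean by 3 SD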); settings: DAMGO EC20, Fluo-4 calcium flux, at 10 µM; stronger effect = higher value
[5] = biological target: Short transient receptor potential channel 4 (Mus musculus) (UniProt Q9QUQ5); assay: inhibitors of mouse TRPC4 channel, confirmation, cell-based, Fluo4, HEK293 TRPC4beta/mu-opioid (AID 2636;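 active = calcium signal cut by more than 3 SD below the full-agonist control yet still positive, in both repeats and the earlier primary screen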); settings: DAMGO, Fluo4 calcium flux, at 10 µM; stronger effect = higher value
Sequence of Short transient receptor potential channel 4 (Mus musculus) (Q9QUQ5 whole entry, looked up): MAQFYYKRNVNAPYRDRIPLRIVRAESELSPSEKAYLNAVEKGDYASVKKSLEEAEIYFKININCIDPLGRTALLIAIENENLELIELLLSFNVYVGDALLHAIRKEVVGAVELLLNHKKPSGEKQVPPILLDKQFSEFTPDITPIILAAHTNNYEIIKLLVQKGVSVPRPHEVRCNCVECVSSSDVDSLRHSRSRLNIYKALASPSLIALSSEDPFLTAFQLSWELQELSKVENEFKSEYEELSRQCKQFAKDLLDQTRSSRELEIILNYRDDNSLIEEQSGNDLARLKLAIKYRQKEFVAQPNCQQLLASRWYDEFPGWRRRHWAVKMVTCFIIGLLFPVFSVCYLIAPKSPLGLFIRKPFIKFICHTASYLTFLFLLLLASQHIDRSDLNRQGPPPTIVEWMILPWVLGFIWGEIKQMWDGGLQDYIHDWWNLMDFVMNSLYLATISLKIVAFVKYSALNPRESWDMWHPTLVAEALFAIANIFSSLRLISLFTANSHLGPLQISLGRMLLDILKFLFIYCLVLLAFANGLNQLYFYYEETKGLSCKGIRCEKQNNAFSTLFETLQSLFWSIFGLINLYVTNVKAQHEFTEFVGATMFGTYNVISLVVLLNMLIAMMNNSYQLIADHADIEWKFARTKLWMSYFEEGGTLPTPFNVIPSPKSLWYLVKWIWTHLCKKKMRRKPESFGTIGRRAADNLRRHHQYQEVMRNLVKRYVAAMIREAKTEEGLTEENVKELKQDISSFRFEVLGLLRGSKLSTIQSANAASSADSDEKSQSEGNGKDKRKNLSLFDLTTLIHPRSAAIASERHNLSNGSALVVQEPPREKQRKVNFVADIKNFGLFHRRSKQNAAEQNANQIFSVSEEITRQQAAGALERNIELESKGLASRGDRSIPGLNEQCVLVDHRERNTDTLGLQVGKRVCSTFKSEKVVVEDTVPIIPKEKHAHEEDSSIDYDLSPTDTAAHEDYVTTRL

[6] = biological target: Short transient receptor potential channel 4 (Mus musculus) (UniProt Q9QUQ5); assay: inhibitors of mouse TRPC4 channel, confirmation, cell-based, second round, Fluo4, HEK293 TRPC4beta/mu-opioid, 1 µM (AID 2637;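 active = calcium signal ratio cut to more than 3 SD under the fully stimulated control mean yet still positive, in both repeats and the primary screen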;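 for inhibition: percent of integrated ratio relative to wells lacking test compound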); settings: Fluo4 calcium flux, DAMGO, at 1 µM; stronger effect = higher value
[7] = biological target: Short transient receptor potential channel 4 (Mus musculus) (UniProt Q9QUQ5); assay: mouse TRPC4 channel activators, dose response, cell-based, HEK293 TRPC4/mu-opioid, Fluo-4 calcium (AID 434937;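 active = primary screen activator hit with a dose response curve and TRPC4 channel activation at any tested dose; inactive = no activation, no dose response, or not a primary hit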)
[8] = biological target: Short transient receptor potential channel 4 (Mus musculus) (UniProt Q9QUQ5); assay: TRPC4 positive allosteric modulators, dose response, cell-based, HEK293 TRPC4/mu-opioid, Fluo-4 calcium, EC20 DAMGO (AID 434941);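 note: calcium entry triggered by an EC20 dose of DAMGO at the co-expressed mu-opioid receptor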
[9] = biological target: Short transient receptor potential channel 6 (Mus musculus) (UniProt Q61143); assay: inhibition of mouse TRPC6 channel, confirmation, selectivity assay for TRPC4 inhibitor project, cell-based, HEK293, membrane potential dye, duplicate (AID 434948;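 active = active in primary screen and both duplicates, each dropping signal beyond three positive-control SD with fluorescence still positive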); settings: HEK293 TRPC6, membrane potential dye fluorescence, at 10 µM, stimulated with maximal-effect acetylcholine; stronger effect = higher value
Sequence of Short transient receptor potential channel 6 (Mus musculus) (Q61143 whole entry, looked up): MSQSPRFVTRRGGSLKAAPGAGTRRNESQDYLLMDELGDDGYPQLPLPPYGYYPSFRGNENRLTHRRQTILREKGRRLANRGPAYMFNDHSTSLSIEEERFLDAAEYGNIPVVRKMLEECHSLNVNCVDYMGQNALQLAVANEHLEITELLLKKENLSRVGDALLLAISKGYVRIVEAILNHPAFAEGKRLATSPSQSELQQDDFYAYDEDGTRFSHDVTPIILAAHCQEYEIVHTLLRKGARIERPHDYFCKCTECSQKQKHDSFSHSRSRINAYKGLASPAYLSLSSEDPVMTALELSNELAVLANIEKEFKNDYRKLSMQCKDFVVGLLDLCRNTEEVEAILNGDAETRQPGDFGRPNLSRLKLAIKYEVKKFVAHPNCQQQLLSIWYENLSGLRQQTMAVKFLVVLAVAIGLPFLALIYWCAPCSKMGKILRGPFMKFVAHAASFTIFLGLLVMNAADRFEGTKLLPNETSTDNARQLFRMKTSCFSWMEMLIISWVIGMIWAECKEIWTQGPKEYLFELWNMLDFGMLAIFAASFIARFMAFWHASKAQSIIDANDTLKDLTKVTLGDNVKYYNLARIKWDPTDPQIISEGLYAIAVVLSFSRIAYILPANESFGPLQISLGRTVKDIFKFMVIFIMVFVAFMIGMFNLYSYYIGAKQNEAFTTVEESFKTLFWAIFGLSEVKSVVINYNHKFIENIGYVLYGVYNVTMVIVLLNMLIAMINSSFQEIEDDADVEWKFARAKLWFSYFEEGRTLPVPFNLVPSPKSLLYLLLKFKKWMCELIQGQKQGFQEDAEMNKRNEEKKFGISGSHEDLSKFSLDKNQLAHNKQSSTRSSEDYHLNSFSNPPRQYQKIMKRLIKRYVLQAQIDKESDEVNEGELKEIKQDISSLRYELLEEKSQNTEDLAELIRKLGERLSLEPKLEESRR

[10] = biological target: Short transient receptor potential channel 6 (Mus musculus) (UniProt Q61143); assay: activation of mouse TRPC6 channel, confirmation, selectivity assay for TRPC4 activator project, cell-based, HEK293, membrane potential dye, duplicate (AID 434950;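 active = membrane potential signal rise above negative control mean plus 3 SD in both duplicates, also active in the earlier TRPC4 screen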); settings: HEK293 TRPC6, membrane potential fluorescence, at 10 µM; stronger effect = higher value
[11] = biological target: Short transient receptor potential channel 6 (Mus musculus) (UniProt Q61143); assay: TRPC6 potentiation by TRPC4 potentiator hits, confirmation, selectivity assay for TRPC4 potentiator project, HEK293 cells, membrane potential dye, duplicate (AID 434952;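 active = compound raising the membrane signal above positive-control mean plus 3 SD in both repeats, and a primary screen hit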); settings: HEK293 TRPC6, membrane potential dye fluorescence, at 10 µM, maximal acetylcholine added after compound; stronger effect = higher value
[12] = biological target: Short transient receptor potential channel 4 (Mus musculus) (UniProt Q9QUQ5); assay: calcium flux activators in TRPC4/5HT1a cells, counter-screen for TRPC4 activator project, cell-based, second counter screen, HEK293 TRPC4/5HT1a, Fluo-4 (AID 434977;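 active = calcium signal rise above buffer-control mean plus 5 SD in both duplicates, and also a hit in the primary screen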); settings: Fluo-4 calcium flux, at 10 µM; stronger effect = higher value
[13] = calcium flux inhibitors in TRPC4/5HT1a cells, confirmation, counter-screen for TRPC4 inhibitor project, cell-based, second counter screen, HEK293 TRPC4/5HT1a, Fluo-4 (AID 434978;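 active = primary screen active whose calcium signal fell more than 3 SD beyond the full-serotonin control mean in both duplicate plates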); settings: Fluo-4 calcium flux, at 10 µM, serotonin added to trigger calcium flux; stronger effect = higher value
[14] = tested on: TRPC4 (mouse), co-expressed with 5HT1a in HEK293; assay: calcium flux potentiators in TRPC4/5HT1a cells, confirmation, counter-screen for TRPC4 potentiator project, cell-based, second counter screen, HEK293 TRPC4/5HT1a, Fluo-4 (AID 434979;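 active = signal rise over 3 SD above mean of control wells given weak agonist, in both repeats and first screen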); settings: Fluo-4 calcium flux, at 10 µM, serotonin added at its EC20 dose; stronger effect = higher value
[15] = calcium flux activation in mu-opioid HEK293 cells, confirmation, counter-screen for TRPC4 activator project, cell-based, HEK293 mu-opioid receptor line (AID 449723;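 active = hit in primary screen, with calcium signal over 5 SD above buffer well mean in both duplicates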;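 note: counter screen cells carry the mu-opioid receptor alone and lack TRPC4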); settings: Fluo-4 calcium fluorescence, at 10 µM; stronger effect = higher value
[16] = calcium flux enhancement in mu-opioid HEK293 cells, confirmation, counter-screen for TRPC4 allosteric potentiator project, cell-based, HEK293 mu-opioid receptor line (AID 449724;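 active = calcium signal rise more than 3 SD above the low-dose agonist control mean, in both duplicate plates and the primary screen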); settings: Fluo-4 calcium flux, at 10 µM, compound added before EC20 DAMGO stimulus; stronger effect = higher value

Measured: inhibition

Cc1c(N(C)S(=O)(=O)c2cc(C(=O)NCC3CCCO3)ccc2Cl)c(=O)n(-c2ccccc2)n1C (stereo not given)
active: [5] 84% | [6] 45%
inactive: all other assays above

Cc1cccc(CCN(C(=O)c2snc(C(N)=O)c2N)C(C(=O)NCC2CCCO2)c2ccc(F)cc2)c1 (stereo not given)
active: [5] 74% | [6] 68% | [13] 46.3%
inactive: all other assays above

CC1CCCN(c2c3c(nc4ccccc24)CCCC3)C1 (stereo not given)
active: [13] 27.9%
inactive: all other assays above

C/C(CC(=O)N(C(C)C)C(C)C)=N\NC(=O)COc1ccc(Cl)cc1Cl
active: [5] 83%
inactive: all other assays above

Clc1ccc(-c2csc3ncnc(NCCN4CCOCC4)c23)cc1
active: [5] 79% | [6] 50% | [13] 38%
inactive: all other assays above

O=C(C[N+]1(CC#Cc2ccccc2)CCCCC1)c1ccc(Cl)cc1
active: [5] 86% | [13] 40.2%
inactive: all other assays above

Cc1ccc(/C=C2\SC(=S)N(C(Cc3ccccc3)C(=O)O)C2=O)cc1 (stereo not given)
active: [13] 18.3%
inactive: all other assays above

OCC1(CCc2ccccc2)CCN(Cc2ccc3nsnc3c2)CC1
active: [5] 83%
inactive: all other assays above

CC1(C)CC2CC(C)(CN2CC(O)COc2ccccc2)C1 (stereo not given)
active: [5] 86%
inactive: all other assays above

Cc1ccc(CNC(C)c2ccccc2)cc1 (stereo not given)
active: [5] 92% | [13] 30.6%
inactive: all other assays above

O=C1Nc2cc(C(=O)NCCCN3CCOCC3)ccc2S/C1=C/c1ccccc1F
inactive: all assays above

O=C(Cn1c(NCCCO)nc2ccccc21)c1ccc(Br)cc1
active: [5] 88% | [6] 52% | [13] 28.7%
inactive: all other assays above

OCCCNc1c2ccccc2nc2ccccc12
active: [5] 92% | [9] 39.5% | [13] 41.8%
inactive: all other assays above

NC(=O)N/N=C1\c2ccccc2-c2c(C(N)=O)cccc21
active: [5] 80% | [6] 65% | [13] 38.9%
inactive: all other assays above

CSCCNCc1cn(-c2ccc(F)cc2F)nc1-c1ccccc1C
active: [5] 91%
inactive: all other assays above
